High-throughput results (PubChem BioAssay)
KAT2A inh – blocks human GCN5L2 histone acetyltransferase. Potency, µM (top dose mostly 58.9 µM), for inactives: at the top dose activity change, negative = inhibition, actives largely listed as inhibitors. Q92830. GCN5L2 HAT assay, ThioGlo1 CoA-SH fluorescence. 390,000 compounds, 0.21% hits. AID 504327; also: potency is read from the fitted curve at half-maximal effect; % is scaled to controls: 0 for no effect and ±100 for the full control effect
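Enzyme at 20nM final was mixed with library compounds for 15 min at room temperature. Peptide H3(1-25) at 75uM, acetyl-CoA at 70uM and ThioGlo1 at 50uM were then added. Plates were read immediately and after 20 min (Ex340nm/Em540nm).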
HP1b binding inh – inhibitors of HP1-beta chromodomain binding to methylated histone tails | AlphaScreen HP1-beta / biotin-H3K9me3 peptide binding | Potency, µM (doses to about 114 µM), for the others: at the highest dose activity change, negative = inhibition, actives largely listed as inhibitors | 390,000 compounds, 0.56% hits | AID 540317; also: potency is read from the fitted curve at half-maximal effect; nearly all actives have a fitted effect of over 70% in size
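Compound inhibition of the preformed complex between 50 nM HP1-beta and 50 nM biotinylated H3K9me3 peptide was read by AlphaScreen. Buffer was PBS pH 7.4 with 0.01% Tween-20. Incubations ran 30 min at room temperature, with 10 ug/mL donor/acceptor beads.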
BAZ2B inh – inhibitors of human BAZ2B bromodomain. AlphaScreen BAZ2B-H3K14Ac peptide displacement. 360,000 compounds, 4.4% hits. Q9UIF8. AID 504333. Potency, µM (titrated, usually from 114 µM), inactives show at the highest dose activity change, negative = inhibition, usual class: inhibitors; also: potency is read from the fitted curve at half-maximal effect; % is scaled to controls: 0 for no effect and ±100 for the full control effect; nearly all actives have a fitted effect of over 60% in size
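AlphaScreen luminescence quantifies BAZ2B engagement of H3K14Ac peptide; the protein and biotinylated peptide are both at 50 nM final, buffer PBS pH 7.4 with 0.01% Tween-20, all steps at room temperature.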
JMJD2A Tudor – inhibitors of human JMJD2A Tudor domain | O75164 | AlphaScreen JMJD2A-Tudor / H3K4me3 peptide binding | Potency, µM (titrated, usually from 114 µM), without a hit: at the highest dose activity change, negative = inhibition, usual class: inhibitors | 390,000 compounds, 4.4% hits | AID 504339; also: potency is read from the fitted curve at half-maximal effect; % is scaled to controls: 0 for no effect and ±100 for the full control effect; nearly all actives have a fitted effect of over 50% in size
PI5P4K alpha inh – blocks human PI5P4K alpha kinase activity. max response, %. P48426. PI5P4Kalpha enzyme, ADP-Glo luminescence, 60 min; hits give low values. 330,000 compounds, 1.2% hits; active = max response of -50% or lower; inconclusive = between -30% and -50%; inactive = -30% or higher; also: value at the top dose of about 77 µM; % is scaled to controls: 0 for no effect and ±100 for the full control effect
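Single end-point luminescence (ADP-Glo) quantified ADP from PI5P4Kalpha turnover; ATP 5 microM final, 1 h at RT, 0.1% CHAPS and 0.28 mM EGTA in HEPES pH 7.4.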
PLK1 PBD block – PLK1 (human) polo-box domain binding inhibition; P53350; Potency, µM, for inactives: max response, negative = inhibition, most hits filed as inhibitors; AID 720504; 360,000 compounds, 2.8% hits; Plk1 PBD binding of FITC phosphopeptide, fluorescence polarization; also: potency is read from the fitted curve at half-maximal effect; series mostly up to about 57 µM; % is scaled to controls: 0 for no effect and ±100 for the full control effect; nearly all actives have a fitted effect of over 65% in size
An asterisk follows results filed as active; ? = inconclusive; · = no result given; [ ] = another dose, or the depositor's remark. Most compounds without a hit are left out; they make up all but 7% or so of the library. Unless noted, calls follow the shape of the dose curve; as a rule, active = well fitted curve in the direction sought with a large enough effect; inconclusive = small, poorly fitted or top-dose-only effect, or another doubt; inactive = no such curve, though single readings can be large; an effect the other way counts as inactive or inconclusive.

SMILES | KAT2A inh | HP1b binding inh | BAZ2B inh | JMJD2A Tudor | PI5P4K alpha inh | PLK1 PBD block
CCOc1ccccc1CNC(=O)C1CCN(c2nn3cc(-c4ccc(F)cc4)nc3s2)CC1 | -6% | 30% | 2% | -10% | · | ·
CC(=O)c1cccc(S(=O)(=O)N2CCC(C(=O)OC3CCOC3=O)CC2)c1 (stereo not drawn) | -1% | 22% | ? | -25% | -22 | -3%
COC(=O)[C@]1(Sc2ccc(OC)cc2)CC(=O)N[C@@H]1c1ccccc1 | · | · | · | · | -1 | -6%
Cc1c(C(=O)NNC(=S)Nc2cccc(Cl)c2)nnn1-c1ccccc1 | -2% | -5% | 56µM* | ? | 0 | -12%
O=C(/C=C\c1ccccc1)NC1CC(=O)N(c2ccccc2)C1 (stereo not drawn) | -4% | 28% | 3% | 11% | · | ·
CC(=O)N(C)C1=C(N2CCOCC2)C(=O)c2ccccc2C1=O | -1% | 20% | -38% | -6% | · | -9%
O=[N+]([O-])c1cc([N+](=O)[O-])c2oc(-c3ccccc3)c(Br)c2c1O | ? | ? | 35µM* | 45µM* | -102* | 8.4µM*
CCC(=O)N1CCc2cc(Br)cc(S(=O)(=O)N3CCC(C(=O)Nc4ccccc4CC)CC3)c21 | 0% | 31% | -2% | -9% | · | ·
COC(=O)c1ccc(CSc2nnc(N)s2)cc1 | 0% | 11% | -4% | -11% | 3 | -3%
O=C(COc1cccc(F)c1)N1c2ccccc2Sc2ccccc21 | -5% | ? | -2% | 56µM* | 11 | -5%
Cc1occc1C(=O)N/N=C/c1c(O)ccc2ccccc12 | -24% | 38% | 19% | -18% | -1 | -7%
COc1cccc(OC)c1C(=O)NC(=S)Nc1cc(-c2nc3ccccc3[nH]2)ccc1Cl | -5% | ? | -11% | -36% | -25 | 9.5µM*
CCCCOc1ccc(C(=O)CCN2CCOCC2)cc1 | -10% | 20% | 0% | -18%[57.1 µM] | -2 | 24µM*
CC1CCCCC1NC(=O)COC(=O)c1ccc2c(=O)n3c(nc2c1)CCC3 (stereo not drawn) | ? | 38% | · | 9% | -5 | 1%
Cc1ccccc1OCC(=O)NNC(=O)c1ccc2c(=O)n3c(nc2c1)CCC3 | 0% | 28% | 4% | -17% | -6 | -2%
O=C(CSc1ccsc1[N+](=O)[O-])Nc1cccc(F)c1 | -19% | ? | 35µM* | 45µM* | -77* | ?
O=C(c1ccccc1)N1CCCC(C(=O)N2CCCCC2)C1 (stereo not drawn) | -1% | 45% | -3% | -7% | -7 | -8%
O=C(N/N=C/c1c(O)ccc2ccccc12)c1ccc(Br)o1 | -11% | -6% | 56µM* | ? | -1 | 2%
Cc1nn(CC(C)C)c(Cl)c1C(=O)N(c1ccc(Cl)cc1F)S(C)(=O)=O | -6% | 8% | 3% | -18% | -2 | -6%
CCOc1ccc(CNC(=O)C2Cc3cc(S(=O)(=O)N4CCCCCC4)ccc3N2C(C)=O)cc1 (stereo not drawn) | 1% | 28% | ? | -15% | · | ·
Cc1ccc(C(OCC(O)CN2CCCCC2CO)c2ccccc2)cc1 (stereo not drawn) | 0% | 22% | 50µM* | 45µM* | -5 | 0%
C[C@H](CO)N1C[C@H](C)[C@@H](CN(C)CC2CCCCC2)Oc2ccc(NC(=O)CCN3CCOCC3)cc2C1=O | 0% | 15% | · | -29% | -1 | -13%
O=C(N/C(=C\c1ccc(-c2ccccc2)o1)C(=O)N1CCOCC1)c1ccccc1 | -5% | -24% | -32% | 56µM* | -20 | 27µM*
CCN1C(=O)/C(=C\c2cn(-c3ccccc3)nc2-c2cccnc2)SC1=S | -11% | 18% | -11% | -17% | -6 | 1%
CNc1nnc(Sc2ncccc2[N+](=O)[O-])s1 | 1% | -20% | -4% | -13% | -9 | 15µM*
SMILES | KAT2A inh | HP1b binding inh | BAZ2B inh | JMJD2A Tudor | PI5P4K alpha inh | PLK1 PBD block
COc1cc(NS(=O)(=O)c2cccc3nsnc23)cc(OC)c1 | -20% | -10% | 56µM* | 45µM* | · | -10%
CC(C)(C)OC(=O)NCCCCCNC(=O)c1nc[nH]c1C(=O)NCCCCCNC(=O)OC(C)(C)C | -3% | 49% | · | -21% | 7 | -4%
CC1CCCC(C)N1CC(O)COCc1ccccc1F (stereo not drawn) | -12% | ? | ? | 50µM* | -5 | -9%
CCCc1nn2c(=O)cc(COc3ccc(NC(=O)c4ccco4)cc3)nc2s1 | -17% | 15% | 4% | ? | 2 | 21µM*
O=C(c1cnccn1)N1CCc2ccccc21 | -5% | -1% | ? | 79µM* | -19 | -10%
Cn1c2cc(CO)sc2c2cnn(Cc3ccccc3F)c(=O)c21 | · | · | · | -2% | · | ·
COc1ccc(N2CCN(C3(c4ccccc4)C(=O)c4ccccc4C3=O)CC2)cc1 | -10% | 13µM* | 7.1µM* | 8.9µM* | · | ·
C=CCNCC(O)COc1ccc(C(C)=O)cc1OC (stereo not drawn) | 1% | 71µM* | 50µM* | 2µM* | 2 | 5%
CC(=O)c1ccc(S(=O)(=O)Nc2ccc(-c3ccc4nnc(C)n4n3)cc2)cc1 | -10% | 15% | 71µM* | -35% | ? | -16%
COc1ccc(/C(N)=N/OC(=O)CCCN2C(=O)c3ccccc3C2=O)cc1OC | -3% | 12% | -15% | ? | -4 | 24µM*
CC(=O)Nc1ccc(NC(=O)CCCN2C(=O)C(c3ccccc3)Oc3cccnc32)cc1 (stereo not drawn) | · | · | · | · | 8 | -2%
CCN(CC)c1ccc(NS(=O)(=O)c2cc3[nH]c(=O)c(=O)[nH]c3cc2C)c(C)c1 | -12% | -29% | 50µM* | 45µM* | · | ·
Cc1ccc(S(=O)(=O)N(C)C)cc1NC(=O)c1cc(-c2ccco2)nc2ccccc12 | -26% | 7% | ? | ? | -56* | -14%
CCCCCC(=O)NNC(=S)NC(C)=O | -14% | -1% | 11% | 45µM* | ? | -26%
CC1=CCC2C(=O)N(c3nc4ccccc4n3C)C(=O)C2C1 (stereo not drawn) | · | 0% | ? | 56µM* | · | -7%
CC1CCCCN1CC(O)COc1ccc(OCC(O)CN2CCCCC2C)cc1 (stereo not drawn) | -22% | 19% | 4% | -7% | 9 | -11%
COc1ccc(CN2C(=O)/C(=C/c3ccncc3)SC2=S)cc1 | -7% | ? | 8.9µM* | 50µM* | 1 | ?
O=C(Nc1ccccc1)Nc1ccc2snnc2c1 | -4% | 0% | 1% | -13%[11.4 µM] | -1 | -20%
CC(=O)Nc1sc(N/N=C\c2ccccc2)nc1-c1cccs1 | -16% | 50µM* | ? | 20µM* | -29 | ?
COc1ccc(S(=O)(=O)NCCc2sc(-c3cccnc3)nc2C)c(F)c1 | -5% | 26%[57 µM] | 0% | -1% | · | ·
